# Many of the other results were omitted from the sample, so hits are more common in it than they were.
# BLM inh-1: qHTS Assay for Inhibitors of Bloom's syndrome helicase (BLM); 350,000 tested, 0.2% active; recombinant BLM DNA unwinding, fluorescence dequenching; RecQ-like DNA helicase BLM (Homo sapiens), P54132; Potency, µM (highest dose often 56.1 µM), for inactives: top-dose activity change, negative = inhibition, actives largely listed as inhibitors;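 note: plate controls were vehicle for no effect and no enzyme for full effect; nearly all actives have a fitted effect of over 35% in size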
# Target sequence (P54132 whole entry, looked up): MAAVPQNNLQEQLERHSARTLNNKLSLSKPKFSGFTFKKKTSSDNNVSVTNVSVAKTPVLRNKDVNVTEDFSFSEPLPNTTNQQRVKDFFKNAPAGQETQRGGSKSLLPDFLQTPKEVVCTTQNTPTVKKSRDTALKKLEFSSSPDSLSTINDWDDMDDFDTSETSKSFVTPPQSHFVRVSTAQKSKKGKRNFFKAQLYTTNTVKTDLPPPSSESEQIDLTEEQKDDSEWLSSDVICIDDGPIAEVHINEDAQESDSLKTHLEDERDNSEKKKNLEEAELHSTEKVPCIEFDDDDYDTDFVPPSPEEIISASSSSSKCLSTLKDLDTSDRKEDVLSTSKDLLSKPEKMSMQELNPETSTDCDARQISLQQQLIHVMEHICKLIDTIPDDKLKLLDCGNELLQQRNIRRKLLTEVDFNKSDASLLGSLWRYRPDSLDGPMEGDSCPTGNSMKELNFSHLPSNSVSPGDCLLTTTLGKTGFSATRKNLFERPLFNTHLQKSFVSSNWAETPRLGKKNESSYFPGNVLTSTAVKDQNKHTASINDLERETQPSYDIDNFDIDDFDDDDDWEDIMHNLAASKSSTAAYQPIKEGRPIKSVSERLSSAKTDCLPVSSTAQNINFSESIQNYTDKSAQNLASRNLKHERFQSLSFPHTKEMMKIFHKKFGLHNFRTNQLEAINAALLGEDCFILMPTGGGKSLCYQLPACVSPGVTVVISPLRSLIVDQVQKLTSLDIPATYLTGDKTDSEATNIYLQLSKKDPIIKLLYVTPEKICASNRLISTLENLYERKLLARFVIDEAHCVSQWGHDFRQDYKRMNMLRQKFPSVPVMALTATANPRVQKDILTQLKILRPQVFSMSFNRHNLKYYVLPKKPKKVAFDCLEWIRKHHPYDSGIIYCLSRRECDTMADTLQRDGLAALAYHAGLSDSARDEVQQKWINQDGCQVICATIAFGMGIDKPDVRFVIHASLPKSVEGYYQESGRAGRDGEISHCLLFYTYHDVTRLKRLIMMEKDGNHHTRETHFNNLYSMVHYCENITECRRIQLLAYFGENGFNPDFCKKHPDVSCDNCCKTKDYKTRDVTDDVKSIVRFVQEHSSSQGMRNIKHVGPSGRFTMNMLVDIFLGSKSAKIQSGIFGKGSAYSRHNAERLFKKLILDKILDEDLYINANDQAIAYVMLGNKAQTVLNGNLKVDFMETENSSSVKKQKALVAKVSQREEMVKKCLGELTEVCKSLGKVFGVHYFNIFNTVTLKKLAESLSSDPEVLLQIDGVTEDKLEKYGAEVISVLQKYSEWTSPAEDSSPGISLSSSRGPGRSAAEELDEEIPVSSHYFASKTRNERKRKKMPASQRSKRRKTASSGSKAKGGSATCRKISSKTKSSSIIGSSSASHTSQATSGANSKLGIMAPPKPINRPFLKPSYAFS
# RECQ1 inh-1: qHTS Assay for Inhibitors of RecQ-Like Dna Helicase 1 (RECQ1); ATP-dependent DNA helicase Q1 (Homo sapiens), P46063; RECQ1 DNA unwinding, red fluorescence kinetic read; Potency, µM (titrated, usually from 57.3 µM), for inactives: top-dose activity, negative = inhibition, most hits filed as inhibitors; 240,000 tested, 0.54% active; AID 2549, 2010;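 note: plate controls were vehicle for no effect and no enzyme for full effect; nearly all actives have a fitted effect of over 30% in size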
#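 RECQ1T1 50 nM; forked duplex (20 bp + 30-nt ss tails) 200 nM, ATP 2 mM final; pH 8.0, 2 mM MgCl2, 2.5 ug/ml poly(dI-dC); 15 min compound preincubation; discontinuous kinetic read over 2 h at RT.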
# RGS12 GoLoco inh: qHTS Assay for Inhibitors of RGS12 GoLoco Motif Activity (Red Fluorophore) | Potency, µM (doses to about 61.6 µM), for inactives: at the highest dose activity, negative = inhibition, actives largely listed as inhibitors | 230,000 tested, 0.44% active | Gai1:RGS12 GoLoco peptide FP, rhodamine, 10 min | AID 880, 2007 | Guanine nucleotide-binding protein G(i) subunit alpha-1 (Homo sapiens), P63096; active = well fitted inhibition curve with a large enough effect, not every such curve was filed as active; inactive = no such curve, though single readings can be large or run the other way; note: nearly all actives have a fitted effect of over 30% in size
# L3MBTL1 inh: qHTS Assay for the Inhibitors of L3MBTL1; 230,000 tested, 0.66% active; Lethal(3)malignant brain tumor-like protein 1 (Homo sapiens), Q9Y468; Potency, µM (highest dose often 57.1 µM), for the others: at the top dose activity, negative = inhibition, hits mostly inhibitors; AlphaScreen L3MBTL1–H3K9me1 peptide binding; AID 485360, 2010; note: nearly all actives have a fitted effect of over 60% in size
#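 Read-out is AlphaScreen signal from streptavidin donor and nickel chelate acceptor beads (10 ug/mL final each) bridging L3MBTL1 (50 nM) and biotinylated K9-monomethylated H3(1-15) peptide (75 nM), after 30 min compound exposure at room temperature.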
# APE1 inh-1: qHTS Assay for Inhibitors of the Human Apurinic/apyrimidinic Endonuclease 1 (APE1); DNA repair nuclease/redox regulator APEX1 (Homo sapiens), P27695; recombinant APE1, TAMRA/BHQ-2 abasic DNA cleavage fluorescence; Potency, µM (highest dose often 65.8 µM), without a hit: at the top dose activity change, negative = inhibition, usual class: inhibitors; 350,000 tested, 0.35% active;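 note: plate controls were vehicle for no effect and reference inhibitor for full effect; nearly all actives have a fitted effect of over 55% in size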
#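 Endonuclease cleavage of a quenched abasic-site DNA duplex (50 nM) by APE1 (0.75 nM) was tracked by TAMRA dequenching. Compounds were preincubated with enzyme 15 min at room temperature; data normalized to buffer-only and DMSO wells plus NSC13755 control.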
# KDM4E inh: qHTS Assay for Inhibitors of Human Jumonji Domain Containing 2E (JMJD2E); Lysine-specific demethylase 4E (Homo sapiens), B2RXH2; JMJD2E catalytic domain, FDH-coupled NADH fluorescence (FDH is formaldehyde dehydrogenase); 230,000 tested, 1.6% active; Potency, µM (doses to about 57.1 µM), for inactives: at the highest dose activity change, negative = inhibition, most hits filed as inhibitors; active = well fitted inhibition curve with a large enough effect, not every such curve was filed as active; inconclusive = small, poorly fitted or top-dose-only effect, or another doubt; inactive = no such curve, though single readings can be large or run the other way;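 note: 0% = wells with enzyme and -100% = buffer wells without enzyme; nearly all actives have a fitted effect of over 50% in size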
# APE1 dye cs: Counterscreen for APE1 Inhibitors: Fluorescent Dye Displacement Assay | shares compounds with APE1 inh-1 | DNA fluorescent dye displacement counterscreen, fluorescence | Potency, µM (top dose mostly 28.5 µM), for inactives: at the highest dose activity change, negative = inhibition, actives largely listed as inhibitors | AID 2564, 2010 | 480 tested, 7% active;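 note: loss of thiazole orange fluorescence as the dye is displaced from duplex DNA; 0% = ThO with dsDNA and no compound and -100% = ThO without dsDNA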
# Endo IV inh: Counterscreen for APE1 Inhibitors: qHTS Assay for Inhibitors of Endonuclease IV; 560 tested, 4% active; Potency, µM (doses to about 27.1 µM), for the others: at the top dose activity change, negative = inhibition, usual class: inhibitors; shares compounds with APE1 inh-1; E. coli Endo IV, fluorogenic AP-site DNA cleavage;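 note: plate controls were uninhibited enzyme wells for no effect and no enzyme buffer wells for full effect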
# APE1 inh-2: Confirmation qHTS Assay for Inhibitors of the Human Apurinic/apyrimidinic Endonuclease 1 (APE1) | shares compounds with APE1 inh-1 | purified APE1, fluorogenic abasic-site DNA cleavage | Potency, µM (doses to about 57.1 µM), for inactives: at the highest dose activity change, negative = inhibition, actives largely listed as inhibitors | 750 tested, 44% active; note: nearly all actives have a fitted effect of over 30% in size
# APE1 FP: qHTS FP-Based Assay for Inhibitors of the Human Apurinic/apyrimidinic Endonuclease 1 (APE1). Potency, µM (doses to about 28.5 µM), without a hit: at the top dose activity, negative = inhibition, usual class: inhibitors. shares compounds with APE1 inh-1. APE1 binding to TAMRA-labelled double-stranded DNA, fluorescence polarization displacement. 480 tested, 7% active
# BLM inh-2: qHTS Confirmation Assay for Inhibitors of Bloom's syndrome helicase (BLM). shares compounds with BLM inh-1. BLM DNA unwinding, fluorescence quenching, biochemical. Potency, µM, without a hit: max response, negative = inhibition, actives largely listed as inhibitors. 220 tested, 40% active;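 note: strand separation dequenches TAMRA so unwinding raises red fluorescence; series mostly up to about 69 µM; nearly all actives have a fitted effect of over 45% in size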
# RECQ1 conf: Confirmation qHTS Assay for Inhibitors of RecQ-Like Dna Helicase 1 (RECQ1); shares compounds with RECQ1 inh-1; RECQ1 helicase DNA unwinding, fluorescence; Potency, µM (highest dose often 229 µM), without a hit: top-dose activity change, negative = inhibition, actives largely listed as inhibitors; 610 tested, 28% active; AID 2708, 2010; note: nearly all actives have a fitted effect of over 45% in size
# RECQ1 ADP FP: Counterscreen for RECQ1 Inhibitors: ADP Fluorescence Polarization Displacement Assay; shares compounds with RECQ1 inh-1; ADP fluorescence polarization displacement counterscreen; Potency, µM (doses to about 228 µM), for inactives: at the highest dose activity change, negative = inhibition, usual class: inhibitors; 530 tested, 27% active; AID 2711, 2010; note: nearly all actives have a fitted effect of over 45% in size
# RECQ1 inh-2: Confirmation qHTS Assay for Inhibitors of RecQ-Like Dna Helicase 1 (RECQ1) - Round 2 Cherry Picks; shares compounds with RECQ1 inh-1; recombinant RECQ1 DNA unwinding, red fluorescence; Potency, µM (titrated, usually from 119 µM), for inactives: at the highest dose activity, negative = inhibition, hits mostly inhibitors; 1,100 tested, 15% active; note: nearly all actives have a fitted effect of over 50% in size
# Active calls of the source: *; i = inactive; ? = inconclusive; nt = no result given; ! = repeats disagree; [ ] = remark or other dose. Unless noted, calls come from the whole dose curve; as a rule, active = well fitted curve in the direction sought with a large enough effect; inconclusive = small, poorly fitted or top-dose-only effect, or another doubt; inactive = no such curve, though single readings can be large; an effect the other way counts as inactive or inconclusive. Unless noted, % is set by controls: 0 for no effect and ±100 for the full control effect; potency is the fitted concentration of half-maximal effect.
SMILES,BLM inh-1,RECQ1 inh-1,RGS12 GoLoco inh,L3MBTL1 inh,APE1 inh-1,KDM4E inh,APE1 dye cs,Endo IV inh,APE1 inh-2,APE1 FP,RECQ1 conf,RECQ1 ADP FP,RECQ1 inh-2,others
CC1(C)Cc2c(sc3[nH]c(=S)n(Cc4ccco4)c(=O)c23)CO1,-8.8%,?,52.9%,-0.9%,35.5µM*,?,-7.1%,7.8%,-4.6%[24.4 µM],?,nt,nt,0.6%,
O=C1CCCC2=C1C(c1cccs1)Nc1ccc3ncccc3c12 (stereo not drawn),-7.8%,-7.8%,17.4%,0.7%,-7.1%,?,nt,nt,nt,nt,nt,nt,nt,
O=C(O)CCC(=O)N1CCc2cc(S(=O)(=O)N3CC=C(c4ccccc4)CC3)ccc21,-6.5%,-16.9%,43.3%,nt,-5.6%,-12.3%,nt,nt,nt,nt,-2.6%,?,nt,
O=c1nc2s/c(=C\c3ccco3)c(=O)n2nc1Cc1ccc(F)cc1,-15.6%,22.4µM*,18.4%,nt,7.94µM*,-7.8%,?,13.0%,7.08µM*,?,56.2µM*,?,?,
c1cncc(CSc2ncnc3nc[nH]c23)c1,nt,nt,3.6%[14.2 µM],nt,nt,nt,nt,nt,nt,nt,nt,nt,nt,
CCOc1cc(N2CCOCC2)c(OCC)cc1NC(C)C(=O)N1CCN(CC)CC1 (stereo not drawn),-10.3%,?,-17.8%,17.8µM*,10µM*,26.6%,nt,nt,?,nt,nt,nt,-7.2%,
O=C(C1COc2cc(S(=O)(=O)Nc3ccc(Cl)cc3)ccc2O1)N1CCCC1 (stereo not drawn),-1.5%,nt,nt,nt,nt,nt,nt,nt,nt,nt,nt,nt,nt,
CCc1cc2c(=O)c(-c3ccc4c(c3)OCCO4)coc2c(CN2CCCCC2C)c1O (stereo not drawn),-2.6%,?,6.1%,-1.2%,-5.9%,?,nt,nt,nt,nt,nt,nt,-12.8%,
Cc1ccc(C)c(OCCCN2CCCC2)c1,4.2%,-5.7%,5.0%,?,1.8%,?,nt,nt,nt,nt,nt,nt,nt,
COc1ccc2c(c1)[N+](=O)C(/C(C)=N/NC(N)=S)=C(C)[N+]2=O,nt,nt,5.0%[14.2 µM],nt,nt,nt,nt,nt,nt,nt,nt,nt,nt,
COc1ccc(/C=N/NC(=O)c2cc(O)c(O)c(O)c2)cc1Cn1cc([N+](=O)[O-])cn1,?,1.78µM*,8.8%,nt,1.58µM*,2.24µM*,?,95.8%,1.26µM*,-10.4%,?,-9.9%[91.9 µM],nt,
CCc1cc(=O)oc2cc(C)c(CN3CCCC3)c(O)c12,11.2µM*,7.08µM*,nt,3.98µM*,12.6µM*,25.1µM*,-1.4%,-0.1%,?,?,50.1µM*,71.9%[91.9 µM],?,BLM inh-2=?
CCC1=NN2C(=N)/C(=C\c3ccc(OCc4cc(=O)n5nc(CC)sc5n4)c(OC)c3)C(=O)N=C2S1,14.1µM*,7.08µM*,9.7%,?,?,?,nt,nt,31.6µM*,nt,nt,nt,?,
CC(=O)NC1=NC(=O)/C(=C/c2cc(C)n(-c3cccc(C(=O)O)c3)c2C)S1,-4.3%,?,48.5%,nt,3.55µM*,?,9.9%,-1.1%,4.47µM*,?,nt,nt,20µM*,
Cc1cc(C)nc(SC2CC(=O)N(c3ccc(C)c(C)c3)C2=O)n1 (stereo not drawn),-4.8%,nt,nt,0.8%,2.2%,nt,nt,nt,nt,nt,nt,nt,nt,
Nc1ccc(-c2nc3ccc(-c4nc5ccc(N)cc5[nH]4)cc3[nH]2)cc1,14.1µM*,25.1µM*,16.1%,nt,?,?,nt,28.2µM*,15.8µM*,nt,28.2µM*,28.2µM*,31.6µM*,

# Screening results from PubChem.
